According to PubChem BioAssay AID1159580 (chemical genetic matrix, 2015):
Where “and” joins values, the source holds several entries; their conditions need not be identical. Equal entries are not always repeated. Among all 5,500 compounds or so, about 2,000 (36%) were called active. Not shown: some 18% with an inconclusive outcome. Cut-off read from the data, not from the text of the source: active = normalized growth mostly below about 0.91 (no sharp cut-off); inconclusive = no clear call, values can overlap the other calls; inactive = mostly above about 0.92. The list shows a part of the results.

Assay: chemical genetic growth profiling, strain panel (AID 1159580);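 note: tested at 20 µM; growth read once vehicle control cultures reached saturation at 30 °C; 1 = growth at the plate median or of vehicle wells; lower values mean less growth of the strain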
Details: S. cerevisiae deletion strains, growth OD

Measured: normalized growth

C[n+]1cc2c3c(ccc2c2ccc4cc5c(cc4c21)OCO5)OCO3
inactive: locus YBR171W, strain sec66, stronger effect = lower value 0.983 | locus YDL185W, strain tfp1, stronger effect = lower value 0.914 | locus YDR001C, strain nth1, stronger effect = lower value 0.928 | locus YDR069C, strain doa4, stronger effect = lower value 0.902 | locus YDR195W, strain ref2 1.09 | locus YER002W, strain NOP16, stronger effect = lower value 1.01 | locus YGL167C, strain pmr1, stronger effect = lower value 0.974 | locus YHR079C, strain IRE1, stronger effect = lower value 0.985 | locus YJL154C, strain vps35, stronger effect = lower value 0.962 | locus YJR066W, strain TOR1, stronger effect = lower value 0.931 | locus YKL009W, strain mrt4, stronger effect = lower value 0.922 | locus YKL068W, stronger effect = lower value 0.964 | locus YLR113W, strain HOG1, stronger effect = lower value 0.951 | locus YLR384C, strain iki3, stronger effect = lower value 0.97 | locus YMR231W, strain pep5, stronger effect = lower value 0.991 | locus YNL183C, strain NPR1, stronger effect = lower value 0.923 | locus YNL271C, strain bni1, stronger effect = lower value 0.92 | locus YNL298W, strain CLA4, stronger effect = lower value 0.951 | locus YNL322C, strain KRE1 (second series), stronger effect = lower value 1 | locus YNR049C, strain mso1, stronger effect = lower value 0.964 | locus YOL012C, strain htz1 0.232 | locus YOR231W, strain MKK1, stronger effect = lower value 0.96 | locus YPL256C, strain CLN2, stronger effect = lower value 0.969 | locus YPR141C, strain kar3, stronger effect = lower value 0.971
active: locus YAL013W, strain DEP1, stronger effect = lower value 0.06 and 0.0669 | locus YAL021C, strain ccr4, stronger effect = lower value 0.823 | locus YAL026C, strain drs2, stronger effect = lower value 0.657 | locus YAL030W, strain snc1, stronger effect = lower value 0.676 | locus YBL061C, strain skt5, stronger effect = lower value 0.627 | locus YBR009C, strain hhf1, stronger effect = lower value 0.268 | locus YBR021W, strain FUR4, stronger effect = lower value 0.146 | locus YBR023C, strain chs3, stronger effect = lower value 0.592 | locus YBR229C, strain ROT2, stronger effect = lower value 0.0617 | locus YBR231C, strain swc5, stronger effect = lower value 0.326 | locus YBR279W, strain paf1, stronger effect = lower value 0.674 | locus YCL011C, strain gbp2, stronger effect = lower value 0.34 | locus YCL016C, strain dcc1, stronger effect = lower value 0.535 | locus YCL029C, strain bik1, stronger effect = lower value 0.0684 | locus YCL061C, strain MRC1, stronger effect = lower value 0.672 | locus YCL069W, strain vba3, stronger effect = lower value 0.596 | locus YCR088W, strain abp1, stronger effect = lower value 0.802 | locus YDL005C, strain med2, stronger effect = lower value 0.711 | locus YDL035C, strain GPR1, stronger effect = lower value 0.057 | locus YDL040C, strain nat1, stronger effect = lower value 0.858 | locus YDL074C, strain BRE1, stronger effect = lower value 0.0875 | locus YDL101C, strain DUN1, stronger effect = lower value 0.0699 | locus YDL134C, strain PPH21, stronger effect = lower value 0.0603 | locus YDL192W, strain arf1, stronger effect = lower value 0.0735 | locus YDR101C, strain arx1, stronger effect = lower value 0.0711 | locus YDR137W, strain rgp1, stronger effect = lower value 0.692 | locus YDR150W, strain NUM1, stronger effect = lower value 0.0564 | locus YDR159W, strain sac3, stronger effect = lower value 0.62 | locus YDR162C, strain NBP2, stronger effect = lower value 0.0557 | locus YDR297W, strain sur2, stronger effect = lower value 0.609 | locus YDR318W, strain mcm21, stronger effect = lower value 0.0705 | locus YDR334W, strain swr1, stronger effect = lower value 0.46 | locus YDR335W, strain msn5, stronger effect = lower value 0.714 | locus YDR363W, strain ESC2, stronger effect = lower value 0.0888 | locus YDR388W, stronger effect = lower value 0.0658 | locus YDR392W, strain spt3, stronger effect = lower value 0.11 | locus YDR502C, strain sam2, stronger effect = lower value 0.0731 | locus YEL003W, strain gim4, stronger effect = lower value 0.668 | locus YEL037C, strain rad23, stronger effect = lower value 0.797 | locus YEL061C, strain CIN8 (second series), stronger effect = lower value 0.7 | locus YEL061C, strain CIN8, stronger effect = lower value 0.0546 | locus YER015W, strain faa2, stronger effect = lower value 0.516 | locus YER016W, strain bim1, stronger effect = lower value 0.788 | locus YER110C, stronger effect = lower value 0.0876 | locus YER111C, strain swi4, stronger effect = lower value 0.847 | locus YER155C, strain BEM2 (second series), stronger effect = lower value 0.442 | locus YER155C, strain BEM2, stronger effect = lower value 0.0755 | locus YER167W, strain BCK2, stronger effect = lower value 0.0605 | locus YFR010W, strain ubp6, stronger effect = lower value 0.898 | locus YGL078C, strain dbp3, stronger effect = lower value 0.907 | locus YGL086W, strain mad1, stronger effect = lower value 0.0683 | locus YGL173C, strain kem1, stronger effect = lower value 0.772 | locus YGL227W, strain vid30, stronger effect = lower value 0.519 | locus YGL240W, strain doc1, stronger effect = lower value 0.396 | locus YGL248W, strain PDE1, stronger effect = lower value 0.0602 | locus YGL253W, strain hxk2, stronger effect = lower value 0.501 | locus YGR078C, strain PAC10, stronger effect = lower value 0.0588 | locus YGR135W, strain pre9, stronger effect = lower value 0.0753 | locus YGR229C, strain SMI1, stronger effect = lower value 0.0651 | locus YGR252W, strain gcn5, stronger effect = lower value 0.18 | locus YHR013C, strain ard1, stronger effect = lower value 0.319 | locus YHR027C, strain rpn1, stronger effect = lower value 0.73 | locus YHR079C, strain IRE1 (second series), stronger effect = lower value 0.0663 | locus YHR094C, strain hxt1, stronger effect = lower value 0.0664 | locus YHR129C, strain ARP1, stronger effect = lower value 0.0634 | locus YHR142W, strain chs7, stronger effect = lower value 0.348 | locus YHR200W, strain rpn10, stronger effect = lower value 0.0675 | locus YIL066C, strain RNR3, stronger effect = lower value 0.0586 | locus YIL073C, strain SPO22, stronger effect = lower value 0.133 | locus YIL125W, strain kgd1, stronger effect = lower value 0.915 | locus YIR030C, strain dcg1, stronger effect = lower value 0.0697 | locus YJL092W, strain hpr5, stronger effect = lower value 0.793 | locus YJL095W, strain BCK1 (second series), stronger effect = lower value 0.467 | locus YJL115W, strain asf1, stronger effect = lower value 0.881 | locus YJL129C, strain trk1, stronger effect = lower value 0.309 | locus YJL134W, strain LCB3, stronger effect = lower value 0.0573 | locus YJL164C, strain tpk1, stronger effect = lower value 0.363 | locus YJL166W, strain qcr8, stronger effect = lower value 0.242 | locus YJL168C, strain set2, stronger effect = lower value 0.0819 | locus YJL187C, strain SWE1 (second series), stronger effect = lower value 0.0606 | locus YJL187C, strain SWE1, stronger effect = lower value 0.618 | locus YJR043C, strain POL32, stronger effect = lower value 0.0783 | locus YJR075W, strain HOC1, stronger effect = lower value 0.0715 and 0.0688 | locus YKL085W, strain MDH1 (second series), stronger effect = lower value 0.921 | locus YKL085W, strain MDH1, stronger effect = lower value 0.921 | locus YKL160W, strain elf1, stronger effect = lower value 0.548 | locus YKL190W, strain CNB1, stronger effect = lower value 0.0545 | locus YKR001C, strain vps1, stronger effect = lower value 0.0723 | locus YKR026C, strain gcn3, stronger effect = lower value 0.843 | locus YKR091W, strain srl3, stronger effect = lower value 0.914 | locus YLL001W, strain dnm1, stronger effect = lower value 0.639 | locus YLL026W, stronger effect = lower value 0.549 | locus YLL041C, strain sdh2, stronger effect = lower value 0.778 | locus YLR027C, strain aat2, stronger effect = lower value 0.379 | locus YLR039C, strain RIC1, stronger effect = lower value 0.101 | locus YLR058C, strain SHM2, stronger effect = lower value 0.0596 | locus YLR102C, strain apc9, stronger effect = lower value 0.0679 | locus YLR221C, strain rsa3, stronger effect = lower value 0.562 | locus YLR258W, strain gsy2, stronger effect = lower value 0.502 | locus YLR262C, strain YPT6 (second series), stronger effect = lower value 0.827 | locus YLR262C, strain YPT6, stronger effect = lower value 0.123 | locus YLR268W, strain sec22, stronger effect = lower value 0.0776 | locus YLR320W, strain mms22, stronger effect = lower value 0.375 | locus YLR330W, strain CHS5, stronger effect = lower value 0.0586 | locus YLR342W, strain FKS1 (second series), stronger effect = lower value 0.0743 | locus YLR342W, strain FKS1, stronger effect = lower value 0.349 | locus YLR357W, strain rsc2, stronger effect = lower value 0.844 | locus YLR370C, strain arc18, stronger effect = lower value 0.762 | locus YLR371W, strain rom2, stronger effect = lower value 0.0708 | locus YLR418C, strain cdc73, stronger effect = lower value 0.107 | locus YML016C, strain PPZ1, stronger effect = lower value 0.0598 | locus YML032C, strain rad52, stronger effect = lower value 0.0764 | locus YML120C, strain ndi1, stronger effect = lower value 0.582 | locus YML124C, strain tub3, stronger effect = lower value 0.0684 | locus YMR058W, strain fet3, stronger effect = lower value 0.592 | locus YMR078C, strain ctf18, stronger effect = lower value 0.0819 | locus YMR125W, strain sto1, stronger effect = lower value 0.462 | locus YMR129W, stronger effect = lower value 0.779 | locus YMR205C, strain PFK2, stronger effect = lower value 0.273 | locus YMR223W, strain ubp8, stronger effect = lower value 0.077 | locus YMR307W, strain GAS1, stronger effect = lower value 0.145 and 0.0622 | locus YNL067W, strain RPL9B, stronger effect = lower value 0.0573 | locus YNL071W, strain lat1, stronger effect = lower value 0.0942 | locus YNL175C, strain NOP13, stronger effect = lower value 0.0763 | locus YNL197C, strain WHI3, stronger effect = lower value 0.0898 | locus YNL209W, strain ssb2, stronger effect = lower value 0.623 | locus YNL224C, strain SQS1, stronger effect = lower value 0.0906 | locus YNL233W, strain BNI4, stronger effect = lower value 0.0657 | locus YNL248C, strain rpa49, stronger effect = lower value 0.688 | locus YNL250W, strain rad50, stronger effect = lower value 0.839 | locus YNL307C, strain MCK1, stronger effect = lower value 0.0755 | locus YNL322C, strain KRE1, stronger effect = lower value 0.0622 | locus YNR052C, strain pop2, stronger effect = lower value 0.085 | locus YOL006C, strain TOP1, stronger effect = lower value 0.135 | locus YOL147C, strain pex11, stronger effect = lower value 0.0667 | locus YOR001W, strain rrp6, stronger effect = lower value 0.823 | locus YOR061W, strain CKA2, stronger effect = lower value 0.0586 | locus YOR069W, strain VPS5, stronger effect = lower value 0.0593 | locus YOR070C, strain gyp1, stronger effect = lower value 0.413 | locus YOR080W, strain dia2, stronger effect = lower value 0.825 | locus YOR083W, strain WHI5 (second series), stronger effect = lower value 0.0851 | locus YOR083W, strain WHI5, stronger effect = lower value 0.475 | locus YOR106W, strain vam3, stronger effect = lower value 0.315 | locus YOR136W, strain idh2, stronger effect = lower value 0.0832 | locus YOR144C, strain elg1, stronger effect = lower value 0.0651 | locus YOR184W, strain ser1, stronger effect = lower value 0.0766 | locus YOR265W, strain rbl2, stronger effect = lower value 0.5 | locus YOR270C, strain vph1, stronger effect = lower value 0.38 | locus YOR290C, strain snf2, stronger effect = lower value 0.412 | locus YOR316C, strain cot1, stronger effect = lower value 0.0661 | locus YPL051W, strain arl3, stronger effect = lower value 0.512 | locus YPL055C, strain LGE1, stronger effect = lower value 0.0742 and 0.092 | locus YPL078C, strain atp4, stronger effect = lower value 0.538 | locus YPL106C, strain sse1, stronger effect = lower value 0.741 | locus YPL240C, strain hsp82, stronger effect = lower value 0.58 | locus YPR119W, strain clb2, stronger effect = lower value 0.07 | locus YPR163C, strain tif3, stronger effect = lower value 0.0761 | locus YPR167C, strain met16, stronger effect = lower value 0.0704 | strain wtn01, stronger effect = lower value 0.067
0.0584 (active) and 0.981 (inactive): locus YHR030C, strain SLT2, stronger effect = lower value
0.073 (active) and 0.976 (inactive): locus YJL095W, strain BCK1, stronger effect = lower value
